# Bioassay records from PubChem.
# The list is not random: actives were taken first. Their share in the collection is about 12%.
# TDP1 inh: TDP1 (human) enzyme inhibition. Q9NUW8. recombinant TDP1, AlphaScreen DNA substrate cleavage. Potency, µM (highest dose often 130 µM), for inactives: at the top dose activity change, negative = inhibition, most hits filed as inhibitors. 350,000 tested, 0.28% active. AID 485290; further: on the % scale 0 is the no-effect control and ±100 the full control effect; nearly all actives have a fitted effect of over 40% in size
# Target sequence (Q9NUW8 whole entry, looked up): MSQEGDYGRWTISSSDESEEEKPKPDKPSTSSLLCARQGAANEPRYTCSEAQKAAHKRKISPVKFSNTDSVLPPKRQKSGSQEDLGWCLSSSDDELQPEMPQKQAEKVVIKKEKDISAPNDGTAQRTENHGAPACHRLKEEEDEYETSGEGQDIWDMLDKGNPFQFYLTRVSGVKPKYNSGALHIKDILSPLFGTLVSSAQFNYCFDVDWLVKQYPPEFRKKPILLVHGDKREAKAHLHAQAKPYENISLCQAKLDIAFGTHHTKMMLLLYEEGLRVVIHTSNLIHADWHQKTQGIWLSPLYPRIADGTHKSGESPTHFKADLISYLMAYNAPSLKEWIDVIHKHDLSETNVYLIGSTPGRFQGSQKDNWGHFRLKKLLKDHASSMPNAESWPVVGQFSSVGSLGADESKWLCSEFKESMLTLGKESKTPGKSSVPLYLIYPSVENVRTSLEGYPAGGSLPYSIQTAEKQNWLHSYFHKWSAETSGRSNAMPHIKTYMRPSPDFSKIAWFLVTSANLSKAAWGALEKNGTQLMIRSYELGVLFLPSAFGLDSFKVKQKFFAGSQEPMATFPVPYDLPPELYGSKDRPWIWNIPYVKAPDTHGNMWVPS
#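 Recombinant E. coli-expressed Tdp1 (1 nM) preincubated with compound 15 min at RT, then 5'-biotin/3'-phosphotyrosine-FITC DNA substrate (15 nM) added for 5 min. AlphaScreen beads (10 ug/ml) added, 10 min RT; tyrosine-FITC cleavage read as signal loss.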
# G9a inh: G9a (human) methyltransferase inhibition. G9a H3K9 monomethylation, AlphaScreen, 2 h. Potency, µM (series often up to 102 µM), without a hit: at the top dose activity, negative = inhibition, actives largely listed as inhibitors. 350,000 tested, 8.8% active. AID 504332; further: on the % scale 0 is the no-effect control and ±100 the full control effect; nearly all actives have a fitted effect of over 75% in size
#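 AlphaScreen read-out: biotin-H3K9 peptide (500 nM) methylation by 20 nM enzyme with 20 uM SAM, 2 h at room temperature after 15 min compound preincubation; anti-monomethyl H3K9 antibody plus donor/acceptor beads, 10 min dark.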
# JMJD2A Tudor inh: JMJD2A Tudor domain (human) inhibition; O75164; AlphaScreen JMJD2A-Tudor / H3K4me3 peptide binding; Potency, µM (series often up to 114 µM), inactives show at the top dose activity change, negative = inhibition, actives largely listed as inhibitors; 390,000 tested, 4.4% active; further: on the % scale 0 is the no-effect control and ±100 the full control effect; nearly all actives have a fitted effect of over 50% in size
# Sfp inh: blocks B. subtilis Sfp PPTase activity; Q9F4F7; Potency, µM, inactives show largest response in the series, negative = inhibition, hits mostly inhibitors; Biochemical Sfp PPTase activity, qHTS; 310,000 tested, 3.5% active;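 further: the enzyme is Sfp with the accession as filed and its product quenches rhodamine fluorescence; 0% = enzyme reaction without inhibitor and -100% = no enzyme wells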
#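 Fluorescence-quenching assay: 15 nM Sfp-PPTase preincubated 15 min at room temperature with compound, then 5 uM rhodamine-CoA and 12.5 uM BHQ-2-labelled YbbR peptide added. Fluorescence (ex 525/em 598 nm) read at start and after 30 min; difference gives rate.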
# BAZ2B block: BAZ2B (human) inhibition; Q9UIF8; AlphaScreen BAZ2B-H3K14Ac peptide displacement; Potency, µM (doses to about 114 µM), for inactives: at the highest dose activity change, negative = inhibition, usual class: inhibitors; 360,000 tested, 4.4% active; further: on the % scale 0 is the no-effect control and ±100 the full control effect; nearly all actives have a fitted effect of over 60% in size
#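 Compounds, titrated to a top concentration of 110 uM, were incubated 30 min at room temperature with preformed BAZ2B/acetyl-K14 H3 peptide complex (50 nM each). Proximity signal was measured by AlphaScreen after 20 min with beads.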
# HP1b chromo inh: HP1-beta chromodomain-methylated histone interaction inhibition; AlphaScreen HP1-beta / biotin-H3K9me3 peptide binding; Potency, µM (top dose mostly 114 µM), without a hit: at the highest dose activity change, negative = inhibition, most hits filed as inhibitors; 390,000 tested, 0.56% active; further: nearly all actives have a fitted effect of over 70% in size
#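 HP1-beta protein (50 nM final) preincubated 30 min at room temperature with biotinylated H3(1-18)K9me3 peptide (50 nM) in PBS pH 7.4, 0.01% Tween-20, then compound added for 30 min. AlphaScreen streptavidin donor/nickel chelate acceptor beads (10 ug/mL final), 30 min dark, luminescence read.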
# The depositor's hits bear a star; ? = inconclusive; nt = no result given; [ ] = dose if it differs, or a comment. The call rests on the fitted dose curve; in most records, active means well fitted curve in the direction sought with a large enough effect; inconclusive means small, poorly fitted or top-dose-only effect, or another doubt; inactive means no such curve, though single readings can be large; an effect the other way counts as inactive or inconclusive. Potency means the concentration at half of the fitted maximal effect.
SMILES,TDP1 inh,G9a inh,JMJD2A Tudor inh,Sfp inh,BAZ2B block,HP1b chromo inh
COCCNc1nnc(SCC(=O)Nc2sc3c(c2C(=O)c2ccccc2)CCCC3)s1,0%,45µM*,?,?,?,?
Cc1ccc(OCCCc2c(C)n[nH]c2C)cc1,1%,?,-17%,-8%,?,26%
Cc1cc(C)c(O)c(N)c1,2%,2.2µM*,nt,20µM*,?,nt
Cc1ccccc1-c1nc2scc(CCNS(=O)(=O)c3ccccc3)n2n1,7%,3%[59 µM],-18%,nt,4%,7%[57 µM]
Cc1noc(NS(=O)(=O)c2ccc(NC(=O)/C=C/c3ccc(C(C)C)cc3)cc2)c1C,8%,45µM*,-35%,12%,?,-2%
CCCN(CCC)C(=O)c1cc([N+](=O)[O-])cc2c1-c1ccc([N+](=O)[O-])cc1C2=C(C#N)C#N,8%,45µM*,?,50µM*,?,-13%
CCCCC[C@H]1CN(CCc2ccccc2)C(=O)[C@@H]1CC(=O)NCc1ccc(OC)cc1,nt,45µM*,-15%,-7%,12%,53%
CCCn1c(-c2ccc(F)cc2)nc2c(N3CCN(CCn4ccnc4)CC3)nc(C)nc21,10%,nt,nt,5%,nt,nt
Cc1cccc(NC(=S)N2CCN(c3ccc(F)cc3)CC2)c1,-3%,-2%,-12%,12%,-19%,31%
Cc1cnc(C(=O)NCc2ccc(F)cc2)cn1,-5%[0.0935 µM],35%,-6%,15%,5%,16%
Cc1[nH]n(-c2ccccc2)c(=O)c1C=NCC1CCCO1 (stereo not given),5%,7%,9%,6%,2%,38%
CN(C)CCCN(C(=O)COc1ccc(Cl)cc1)c1nc2ccc(F)cc2s1,-5%,56µM*,-9%,-23%,16%,40%
Cc1ccc(C)c(S(=O)(=O)N2CCN(C(=O)[C@@H]3CCCN3C(=O)c3cccs3)CC2)c1,4%,15%[12.7 µM],-12%,nt,-7%,4%
CCCCN(C(=O)COC(=O)CSc1ccc([N+](=O)[O-])cc1)c1c(N)n(CCC)c(=O)[nH]c1=O,nt,?,-6%,nt,1%,8%
COc1cc(C(=O)C(=O)c2cc(OC)c(O)c(OC)c2)cc(OC)c1O,0%,45µM*,-14%,-14%,-30%,34%
NC(=O)c1ccccc1-c1noc(-c2ccccc2F)n1,nt,-17%[12.7 µM],nt,nt,5%,nt
Cc1ccccc1NC(=O)c1cccc(NC(=O)c2c(C(=O)O)cccc2[N+](=O)[O-])c1,nt,nt,0%,nt,nt,23%
Cc1c([N+](=O)[O-])c(C(=O)N2CCCC2)nn1C,4%,28%[0.501 µM],-13%,6%,-7%,8%
CC1CCC(C(=O)NNC(=O)c2cc(-c3ccco3)[nH]n2)CC1 (stereo not given),0%,43%[59 µM],-17%,9%,-21%,27%
COc1ccc2c(c1OC)OCC(c1ccc(OC)c(OC)c1OC)C2 (stereo not given),8%[56.1 µM],nt,nt,14%,nt,nt
CCOC(=O)c1c(C)[nH]c(C(=O)COC(=O)[C@H](C)N2C(=O)C3CCCCC3C2=O)c1C (stereo not given in full),nt,nt,-34%,nt,nt,?
CCOc1ccc2nc(N)sc2c1,15%,nt,nt,nt,nt,nt
Cc1ccc(S(=O)(=O)N2CCN(C(=O)COC(=O)CCCOc3ccccc3)CC2)c(C)c1,-3%,-14%[12.7 µM],-5%,nt,-2%,29%
CCN(CC)CCNc1ccc(C)c2sc3ccc(O)cc3c(=O)c12,nt,nt,22µM*,nt,nt,?
CC(C)(C)C1CCc2c(sc(NC(=O)c3ccc(Cl)cc3)c2C(=O)NCc2ccco2)C1 (stereo not given),nt,0%[59 µM],-7%,nt,4%,55%
Cc1ccc(OCCN2CCN(C)CC2)c([N+](=O)[O-])c1,-5%,2.5µM*,3.5µM*,?,50µM*,-45%
CC(C)c1ccc(NC(=O)c2cnn3c(C(F)F)cc(-c4ccccc4)nc23)cc1,-1%,-21%[59 µM],-16%,nt,-32%,-13%
